Targets with a hit are over-represented here; the source holds about 7,900 in all. About 0.6% of all pairs of compound and target were hits. Unmarked numbers belong to inactive results.
Tests used:
Test in all cases: log2 fold change, soluble protein after heating vs DMSO (PISA); higher = thermal stabilisation; K562 cells, 10 uM, 30 min; active = over 0.2 and 3.5 SD of the protein, either way, in both replicates (recomputed)
[1] = compound: CS(=O)(=O)c1ccc(-c2cnc(N)c(C(=O)Nc3ccccc3)n2)cc1
Method in brief: (§1)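 Quantification of soluble protein used TMTpro 16plex LC-MS/MS, with channel sums equalised. Samples were the supernatant after 21,000xg for 90 min of pooled aliquots from K562 cells (2×10^6 cells/mL) treated with 10 μM compound for 30 min, heated for 3 min over 48°C-58°C, and extracted in PBS with 0.5% NP-40 at 4°C. Values, from duplicates, describe thermal stability against control samples on a log2 fold-change scale.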

[2] = compound: C[C@@H](Oc1cc(-c2cnn(C3CCNCC3)c2)cnc1N)c1c(Cl)ccc(F)c1Cl [crizotinib]
Method in brief: as §1

[3] = compound: C[C@@H]1COCCN1C2=NC(=NC(=C2)C3(CC3)S(=O)(=O)C)C4=C5C=CNC5=CC=C4
Method in brief: as §1

[4] = compound: C[C@H](C1=CC=C(C=C1)C(=O)NC2=C3C=CNC3=NC=C2)N
Method in brief: as §1

[5] = compound: C[C@H](Nc1ncnc2nc[nH]c12)c1cc2cccc(Cl)c2c(=O)n1-c1ccccc1 [duvelisib]
Method in brief: as §1

[6] = compound: Cc1cc(Nc2cc(CN3CCOCC3)c3nc(C)c(Cc4ccc(Cl)cc4F)n3n2)n[nH]1 [gandotinib]
Method in brief: as §1

[7] = compound: Cc1cc(Nc2cc(N3CCN(C)CC3)nc(Sc3ccc(NC(=O)C4CC4)cc3)n2)n[nH]1 [tozasertib]
Method in brief: as §1

[8] = compound: Cc1cc(SCc2sc(-c3ccc(C(F)(F)F)cc3)nc2C)ccc1OCC(=O)O
Method in brief: as §1

[9] = compound: Cc1ccc(-n2nc(C(C)(C)C)cc2NC(=O)Nc2ccc(OCCN3CCOCC3)c3ccccc23)cc1 [doramapimod]
Method in brief: as §1

[10] = compound: Cc1ccc(C(=O)N(CCCN)[C@@H](c2nc3cc(Cl)ccc3c(=O)n2Cc2ccccc2)C(C)C)cc1 [ispinesib]
Method in brief: as §1

Sequence of UniProt Q2TAA5 (Q2TAA5 whole entry, looked up): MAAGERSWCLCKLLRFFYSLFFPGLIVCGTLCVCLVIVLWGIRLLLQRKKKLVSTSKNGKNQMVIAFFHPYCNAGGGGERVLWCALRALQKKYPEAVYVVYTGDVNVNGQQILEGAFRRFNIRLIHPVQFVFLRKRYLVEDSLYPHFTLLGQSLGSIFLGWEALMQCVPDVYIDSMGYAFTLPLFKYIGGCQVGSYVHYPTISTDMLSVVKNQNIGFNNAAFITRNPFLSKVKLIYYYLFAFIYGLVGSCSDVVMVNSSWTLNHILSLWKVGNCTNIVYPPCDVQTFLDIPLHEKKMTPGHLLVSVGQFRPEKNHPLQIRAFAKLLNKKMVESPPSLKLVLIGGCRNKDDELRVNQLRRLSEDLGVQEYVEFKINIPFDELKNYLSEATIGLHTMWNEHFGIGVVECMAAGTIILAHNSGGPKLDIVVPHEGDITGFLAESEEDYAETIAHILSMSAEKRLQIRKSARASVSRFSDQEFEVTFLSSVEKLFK
Sequence of UniProt Q93050 (Q93050 whole entry, looked up): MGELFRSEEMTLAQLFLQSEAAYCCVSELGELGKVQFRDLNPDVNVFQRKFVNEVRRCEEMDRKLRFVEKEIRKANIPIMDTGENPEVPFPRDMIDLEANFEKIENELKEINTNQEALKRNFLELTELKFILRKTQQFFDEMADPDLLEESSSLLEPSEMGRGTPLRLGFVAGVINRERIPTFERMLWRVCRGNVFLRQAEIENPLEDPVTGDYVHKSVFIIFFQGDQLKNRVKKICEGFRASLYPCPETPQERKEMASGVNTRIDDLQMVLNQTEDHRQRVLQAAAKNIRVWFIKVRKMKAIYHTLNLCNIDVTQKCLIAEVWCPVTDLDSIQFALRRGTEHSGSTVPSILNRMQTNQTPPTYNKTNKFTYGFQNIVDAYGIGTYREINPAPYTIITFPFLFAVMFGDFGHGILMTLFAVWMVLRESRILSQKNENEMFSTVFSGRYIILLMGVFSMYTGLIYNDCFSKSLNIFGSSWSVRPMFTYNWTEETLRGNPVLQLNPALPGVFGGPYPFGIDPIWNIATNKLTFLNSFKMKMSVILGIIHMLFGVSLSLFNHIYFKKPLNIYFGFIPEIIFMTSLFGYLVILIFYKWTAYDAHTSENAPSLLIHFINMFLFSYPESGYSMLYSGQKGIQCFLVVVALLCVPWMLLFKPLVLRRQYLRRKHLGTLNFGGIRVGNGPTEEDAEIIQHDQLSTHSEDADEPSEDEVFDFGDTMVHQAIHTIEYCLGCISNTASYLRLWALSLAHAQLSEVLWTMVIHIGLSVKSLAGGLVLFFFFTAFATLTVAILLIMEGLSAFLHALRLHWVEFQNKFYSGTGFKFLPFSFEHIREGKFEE
Sequence of UniProt O60566 (O60566 whole entry, looked up): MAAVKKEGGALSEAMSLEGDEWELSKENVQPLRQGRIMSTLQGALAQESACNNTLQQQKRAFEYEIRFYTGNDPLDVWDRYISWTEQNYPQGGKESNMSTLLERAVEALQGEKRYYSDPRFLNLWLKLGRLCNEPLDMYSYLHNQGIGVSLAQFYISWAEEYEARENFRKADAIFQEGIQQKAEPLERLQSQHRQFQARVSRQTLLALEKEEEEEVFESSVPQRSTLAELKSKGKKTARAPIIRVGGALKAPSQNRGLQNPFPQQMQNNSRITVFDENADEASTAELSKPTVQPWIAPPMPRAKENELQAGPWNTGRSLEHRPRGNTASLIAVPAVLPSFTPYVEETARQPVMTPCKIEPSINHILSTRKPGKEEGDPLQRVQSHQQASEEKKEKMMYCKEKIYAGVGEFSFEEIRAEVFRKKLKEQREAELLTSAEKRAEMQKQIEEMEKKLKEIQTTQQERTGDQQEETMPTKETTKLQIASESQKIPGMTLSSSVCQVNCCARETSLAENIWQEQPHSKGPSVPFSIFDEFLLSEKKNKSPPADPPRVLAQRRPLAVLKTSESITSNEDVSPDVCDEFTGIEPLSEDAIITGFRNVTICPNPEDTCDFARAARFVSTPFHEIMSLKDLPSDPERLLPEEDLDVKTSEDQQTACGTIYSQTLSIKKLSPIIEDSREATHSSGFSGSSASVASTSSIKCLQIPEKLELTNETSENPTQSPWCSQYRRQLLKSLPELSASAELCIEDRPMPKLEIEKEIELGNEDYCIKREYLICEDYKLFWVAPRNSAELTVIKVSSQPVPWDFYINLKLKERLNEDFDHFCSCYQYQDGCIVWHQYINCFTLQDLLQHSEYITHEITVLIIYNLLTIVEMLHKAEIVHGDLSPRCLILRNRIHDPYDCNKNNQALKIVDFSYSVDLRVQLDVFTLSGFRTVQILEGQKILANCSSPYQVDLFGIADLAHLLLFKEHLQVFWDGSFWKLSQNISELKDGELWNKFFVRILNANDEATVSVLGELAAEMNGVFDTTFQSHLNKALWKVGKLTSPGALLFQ
Sequence of UniProt Q9UKV3 (Q9UKV3 whole entry, looked up): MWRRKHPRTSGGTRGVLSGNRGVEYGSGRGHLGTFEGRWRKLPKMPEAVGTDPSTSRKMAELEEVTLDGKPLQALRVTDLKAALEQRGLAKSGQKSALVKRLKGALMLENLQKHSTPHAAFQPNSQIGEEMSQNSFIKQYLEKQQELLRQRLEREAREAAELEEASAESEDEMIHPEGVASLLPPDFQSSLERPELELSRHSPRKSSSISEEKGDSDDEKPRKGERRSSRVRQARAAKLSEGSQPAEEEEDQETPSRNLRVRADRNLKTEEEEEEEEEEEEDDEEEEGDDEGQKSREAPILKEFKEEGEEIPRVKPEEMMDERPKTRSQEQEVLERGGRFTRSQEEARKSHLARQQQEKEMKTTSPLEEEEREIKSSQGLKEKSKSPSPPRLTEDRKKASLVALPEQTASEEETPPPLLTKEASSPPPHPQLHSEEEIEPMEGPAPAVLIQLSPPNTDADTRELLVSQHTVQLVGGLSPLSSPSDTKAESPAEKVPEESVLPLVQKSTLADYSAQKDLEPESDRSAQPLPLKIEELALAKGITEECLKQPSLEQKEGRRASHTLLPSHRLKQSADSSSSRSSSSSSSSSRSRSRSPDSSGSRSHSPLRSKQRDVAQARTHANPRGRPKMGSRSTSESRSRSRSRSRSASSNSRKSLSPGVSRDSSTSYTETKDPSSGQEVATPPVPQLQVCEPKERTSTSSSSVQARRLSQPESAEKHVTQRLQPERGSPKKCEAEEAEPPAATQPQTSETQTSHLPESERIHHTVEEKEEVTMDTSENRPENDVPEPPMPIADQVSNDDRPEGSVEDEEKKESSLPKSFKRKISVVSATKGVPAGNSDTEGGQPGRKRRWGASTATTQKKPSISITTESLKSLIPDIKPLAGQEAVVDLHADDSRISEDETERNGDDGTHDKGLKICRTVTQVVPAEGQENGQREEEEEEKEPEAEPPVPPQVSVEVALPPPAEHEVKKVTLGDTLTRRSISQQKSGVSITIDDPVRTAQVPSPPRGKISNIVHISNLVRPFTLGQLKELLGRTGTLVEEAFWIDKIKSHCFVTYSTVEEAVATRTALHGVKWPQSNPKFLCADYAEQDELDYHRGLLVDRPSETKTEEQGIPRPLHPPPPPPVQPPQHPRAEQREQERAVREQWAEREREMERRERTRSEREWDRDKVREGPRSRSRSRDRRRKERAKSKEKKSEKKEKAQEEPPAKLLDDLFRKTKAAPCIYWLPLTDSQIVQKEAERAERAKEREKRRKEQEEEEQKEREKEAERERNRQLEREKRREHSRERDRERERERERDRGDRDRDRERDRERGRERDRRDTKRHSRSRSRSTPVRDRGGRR
Sequence of UniProt O43865 (O43865 whole entry, looked up): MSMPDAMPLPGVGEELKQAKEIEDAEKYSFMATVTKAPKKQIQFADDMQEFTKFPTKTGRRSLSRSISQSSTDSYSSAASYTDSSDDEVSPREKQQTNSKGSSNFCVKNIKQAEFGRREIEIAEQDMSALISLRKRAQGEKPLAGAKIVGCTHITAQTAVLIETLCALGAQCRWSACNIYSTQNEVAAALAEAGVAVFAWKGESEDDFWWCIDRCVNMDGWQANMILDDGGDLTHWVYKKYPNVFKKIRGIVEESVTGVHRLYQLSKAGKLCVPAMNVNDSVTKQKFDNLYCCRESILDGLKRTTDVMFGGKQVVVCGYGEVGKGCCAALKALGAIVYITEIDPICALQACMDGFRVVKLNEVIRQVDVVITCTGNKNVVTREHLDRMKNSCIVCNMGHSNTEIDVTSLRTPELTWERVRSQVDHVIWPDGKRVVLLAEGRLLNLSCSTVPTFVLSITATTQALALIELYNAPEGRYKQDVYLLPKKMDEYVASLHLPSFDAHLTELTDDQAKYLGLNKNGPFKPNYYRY
Sequence of UniProt Q02252 (Q02252 whole entry, looked up): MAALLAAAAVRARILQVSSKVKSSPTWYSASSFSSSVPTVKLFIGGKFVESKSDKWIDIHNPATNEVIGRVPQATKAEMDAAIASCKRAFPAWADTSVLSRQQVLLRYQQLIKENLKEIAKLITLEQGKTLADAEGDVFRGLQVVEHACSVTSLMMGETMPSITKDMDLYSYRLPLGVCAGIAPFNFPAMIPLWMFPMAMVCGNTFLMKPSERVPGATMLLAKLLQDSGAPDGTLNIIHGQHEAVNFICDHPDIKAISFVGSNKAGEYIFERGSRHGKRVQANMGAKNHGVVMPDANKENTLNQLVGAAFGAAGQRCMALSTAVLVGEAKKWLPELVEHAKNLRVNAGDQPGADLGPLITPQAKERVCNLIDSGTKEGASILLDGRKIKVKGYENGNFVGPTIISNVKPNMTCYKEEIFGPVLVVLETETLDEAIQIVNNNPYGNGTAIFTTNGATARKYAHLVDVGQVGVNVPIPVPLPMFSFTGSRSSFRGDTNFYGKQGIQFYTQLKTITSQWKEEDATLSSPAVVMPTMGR
Sequence of UniProt P54709 (P54709 whole entry, looked up): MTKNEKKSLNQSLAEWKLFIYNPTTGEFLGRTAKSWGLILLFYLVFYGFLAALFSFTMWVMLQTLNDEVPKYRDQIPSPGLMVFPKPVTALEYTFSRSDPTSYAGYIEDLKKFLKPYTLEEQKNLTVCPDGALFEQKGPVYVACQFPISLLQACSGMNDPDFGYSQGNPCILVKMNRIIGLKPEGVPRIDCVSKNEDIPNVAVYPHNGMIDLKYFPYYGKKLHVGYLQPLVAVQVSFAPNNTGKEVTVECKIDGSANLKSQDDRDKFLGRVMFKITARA

Target	log2 fold change [1]	log2 fold change [2]	log2 fold change [3]	log2 fold change [4]	log2 fold change [5]	log2 fold change [6]	log2 fold change [7]	log2 fold change [8]	log2 fold change [9]	log2 fold change [10]
BRD8 (UniProt Q9H0E9)	0	-0.021	0.018	0.06	-0.009	-0.013	0.046	-0.054	0.023	-0.022
ACIN1 (UniProt Q9UKV3)	-0.011	-0.014	0.068	-0.12	0.005	0.01	-0.003	0.002	0.029	0.007
BCL9L (UniProt Q86UU0)	0.029	0.085	0.018	-0.002	-0.011	0.097	-0.076	-0.112	0.006	0.025
BTAF1 (UniProt O14981)	0.055	-0.076	0.094	0.041	-0.016	-0.05	0.015	0.044	0.006	0.016
ABHD16A (UniProt O95870)	-0.012	0.277	0.029	0.033	0.014	0.158	-0.009	0.012	0.136	0.125
ACACB (UniProt O00763)	0.078	-0.152	-0.13	0.341	-0.113	0.041	-0.013	0.289	0.168	-0.188
ATG4B isoform 2 (UniProt Q9Y4P1)	0.078	-0.361	0.056	-0.004	-0.024	-0.12	-0.286	0.184	0.003	-0.277
ACADM isoform 2 (UniProt P11310)	0.075	0.022	0.018	-0.073	0.018	0.049	-0.022	-0.01	-0.059	0.052
ATP6V0A1 isoform 3 (UniProt Q93050)	-0.041	-0.349	-0.27	0.225	-0.093	0.094	0.073	0.144	0.152	-0.446 (active)
ALG11 (UniProt Q2TAA5)	0.142	0.007	0.103	-0.04	0.059	-0.129	0.036	0.015	0.038	0.029
ACBD6 (UniProt Q9BR61)	0.386 (active)	-0.36	-0.041	0.075	-0.026	0.076	0.032	0.082	-0.048	-0.14
BUB1B isoform 3 (UniProt O60566)	-0.015	-0.108	0.013	0.083	0.011	-0.207	0.119	0.057	0.047	-0.072
ACSL1 (UniProt P33121)	0.012	-0.091	0.017	-0.024	0.056	0.008	-0.028	0	-0.003	-0.246 (active)
ALG5 (UniProt Q9Y673)	0.005	-0.045	0.06	-0.065	0.11	-0.084	-0.046	0.045	-0.032	0.001
ANP32E (UniProt Q9BTT0)	-0.021	0.055	0.12	-0.16	0.036	-0.082	0.096	0.026	-0.014	0.002
ATP7B (UniProt P35670)	-0.009	-0.005	0.03	0.065	0.092	-0.141	0.033	-0.014	0.137	-0.015
AHCYL1 (UniProt O43865)	0.097	0.018	0.038	0.02	-0.005	0.02	0.007	-0.036	-0.045	-0.015
ATP1B3 (UniProt P54709)	0.053	0.111	0.027	-0.152	0.028	-0.013	-0.019	-0.04	-0.042	0.165
ATL2 (UniProt Q8NHH9)	0.078	-0.031	-0.003	-0.014	0.052	-0.035	-0.062	0.056	-0.018	0.376 (active)
B4GALT1 (UniProt P15291)	-0.007	-0.479 (active)	-0.031	-0.124	0.035	0.161	0.014	0.049	0.071	-0.066
BPHL (UniProt Q86WA6)	0.02	-0.036	0.008	-0.059	0.024	0.05	0.192	-0.01	0.004	0.01
ARL1 (UniProt P40616)	0.01	-0.073	0.094	-0.092	-0.004	-0.111	0.028	0.031	0.018	-0.064
AK6 (UniProt Q9Y3D8)	0.151	-0.156	0.175	0.115	0.075	-0.049	0.036	0.065	0.008	-0.085
BECN1 (UniProt Q14457)	0.141	-0.126	0.043	0.093	0.283 (active)	0.138	0.034	-0.066	-0.004	-0.019
ATP2A3 isoform 2 (UniProt Q93084)	-0.003	0.084	-0.048	-0.022	0.025	-0.068	-0.036	-0.025	-0.023	-0.091
ACAD9 (UniProt Q9H845)	0.01	0.035	0.021	-0.061	0.048	-0.03	-0.016	-0.052	-0.002	0.059
AP2A2 isoform 2 (UniProt O94973)	0.022	-0.076	-0.033	-0.186	0.009	-0.057	-0.091	-0.021	0.03	0.024
ALDH6A1 (UniProt Q02252)	-0.008	0.042	0.109	0.009	0.106	-0.057	-0.054	0.008	0.033	-0.042
AIP (UniProt O00170)	0.031	0.039	0.075	-0.055	0.014	-0.058	0.064	0.038	-0.024	0.011
AP2B1 isoform 2 (UniProt P63010)	0.022	-0.029	-0.005	-0.161	0.004	0.016	-0.056	0.007	-0.006	0.014
